Screening results deposited in PubChem by ICCB-Longwood Screening Facility, Harvard Medical School.
This excerpt belongs to a sample that is enriched for hits.
VACV E9 pol inh: blocks vaccinia virus processive DNA synthesis | 0.94% of 46,000 active | normalized absorbance, % (concentration not given with the values) | in vitro processive DNA synthesis, absorbance read-out; active compounds read low; in the data active = normalized absorbance mostly below about 85%, no sharp cut-off; inactive = mostly above about 86%
* marks the source's active call; other numbers are inactive results.

SMILES	VACV E9 pol inh
O=C(COc1cc(O)c2c(=O)cc(-c3ccccc3)oc2c1)c1ccccc1	100.4
O=C(O)CNS(=O)(=O)/C=C/c1ccccc1	100.4
COc1ccc2c(OC)ccc3c2c1C=CC3=O	56.2*
CCCn1c(C(Cc2ccccc2)NC(C)=O)nc2ccccc21 (configuration not stated)	101.1
O=C1Nc2ccccc2NC1CC(=O)N1CCC2(CC1)OCCO2 (configuration not stated)	91.1
COc1ccc2c(ccc(/C=C3\Sc4ccccc4N3C)[n+]2C)c1	19.8*
CC(=O)Nc1cccc(-c2nc3ccccc3[nH]2)c1	89.5
Cc1cc(OC(C)C(=O)N(Cc2ccccc2Cl)C2CCS(=O)(=O)C2)ccc1Cl (configuration not stated)	98.9
O=C(O)c1cn(C2CC2)c2cc(N3CCN(C(=S)S)CC3)c(F)cc2c1=O	92.9
Cn1c(-c2ccc3ccccc3n2)[n+](C)c2ccccc21	99.6
N#Cc1c(-c2ccco2)cc(-c2ccccc2)nc1SCc1nc2ccccc2[nH]1	100.0
COCc1cc(C)nc2sc(C(O)c3ccccc3)c(NC(=O)c3ccco3)c12 (configuration not stated)	101.2
COc1ccc(-c2n[nH]c(C(F)(F)F)c2-c2cc3ccccc3o2)c(O)c1	63.2*
COCCn1c(=NC(=O)c2ccc(Br)s2)sc2cc(NC(C)=O)ccc21	112.9
CCc1ccc(NC(=O)C(C)OC(=O)c2ccc(C#N)cc2)cc1 (configuration not stated)	107.1
CCOC(=O)c1cc(-c2ccccc2)n(CCCC(=O)NCc2ccccc2)c1C	111.8
Cc1ccc(C(=O)Nc2nnc(SCc3ccccc3)s2)cc1	100.0
CSC(=S)Nc1ccc(-c2nc3ccc(C)cc3s2)cc1	83.0
CC(=O)n1c(=O)n(C(C)=O)c2ccccc21	89.1
Cc1c(O)ccc(-c2n[nH]c(C(F)(F)F)c2Oc2ccccc2)c1O	93.0
CCOc1ccc2nc(Nc3nc(O)cc(=O)[nH]3)nc(C)c2c1	99.8
CN1CCN(C(=O)COc2cc(=O)n(C)c3ccccc23)CC1	84.6
COC(=O)c1ccc(CSC(=N)N)cc1	80.9*
O=C(COC(=O)Cc1ccc(Cl)cc1Cl)NC1CCCCC1	101.1
O=C1/C(=C/c2cc3ccccc3o2)CC/C1=C\c1cc2ccccc2o1	98.6
SMILES	VACV E9 pol inh
CC1(C)CC(=O)c2sc(NC(=O)c3ccc(F)cc3)nc2C1	95.7
Cc1cccc(CSc2nc3c(cnn3-c3ccc(Cl)cc3)c(=O)[nH]2)c1	99.7
O=C(N1CCOCC1)C(F)(F)F	104.2
O=C(O)c1c(-c2ccccc2)oc2ccc(OCc3ccc(Cl)cc3)cc12	89.4
CCCN(CCC)C(=O)c1ccc2c(c1)N(Cc1ccccc1C)C(=O)c1ccccc1S2=O (configuration not stated)	94.7
CCOC(=O)c1nccn1Cc1ccccc1Cl	99.8
Cc1nc2ccc(NC(=O)c3cccs3)cc2o1	100.8
COc1ccc(/C(O)=C/c2nc3ccc(C(=O)N4CCOCC4)cc3[nH]c2=O)cc1OC	80.5
COc1cc2cc(=O)[nH]c(C)c2cc1OC	97.1
Cc1cc(NCc2ccco2)c2ccccc2n1	100.5
C[n+]1cc(-c2ccc3ccccc3n2)cc2ccccc21	84.8*
CCOc1ccc2nc(SCc3c[nH]c4ccccc34)sc2c1	100.1
CN(C)CCNC(=O)c1cc2c(s1)-c1ccc(Cl)cc1SC2	54.8*
CCC1CCCCN1C(=O)CNc1ccc(C)cc1Cl (configuration not stated)	88.4
COC(=O)c1cc2ccc3c(c2oc1=O)CN(Cc1ccccc1)CO3	105.0
Cc1nc(-c2ccccc2)c(CC(=O)O)s1	92.4
Cc1nc2ccccc2cc1C(=O)NCc1ccccn1	109.1
COC(=O)C(N=Cc1ccccc1)c1ccccc1 (configuration not stated)	104.7
COc1ccc(N=Cc2ccc3ccccc3c2)cc1	100.7
O=C(NC1CC(O)c2cc3c(cc21)OCO3)C(F)(F)F (configuration not stated)	112.2
COc1ccccc1C(=O)COC(=O)c1ccccc1C(F)(F)F	108.2
O=c1cc(-c2ccc(O)cc2)oc2cc(O)cc(O)c12	85.2*
CN1C(=O)/C(=C/c2cn(CC(=O)N3CCOCC3)c3ccccc23)C(=O)NC1=S	100.1
Oc1ccc(N=c2cc(-c3ccccc3)oc3ccc(Cl)cc23)cc1	98.0
O=c1[nH]cc(Sc2cccc3cccnc23)c(=O)[nH]1	100.9
SMILES	VACV E9 pol inh
CCSc1nnc(NC(=O)c2ccc(-c3ccccc3)cc2)s1	98.7
CC(C)C(=O)Nc1nnc(-c2ccc(Cl)cc2)s1	100.0
COc1ccc2nc(NC(=O)c3cccnc3)sc2c1	98.6
CCOC(=O)[C@@H]1Nc2ccc(C(=O)O)cc2[C@@H]2C=CC[C@H]12	55.9*
CCc1ccc(NC(=O)c2ccc(N3CCCS3(=O)=O)cc2)cc1	93.3
Cc1c(C#N)c2nc3ccccc3n2c(=O)/c1=C/NN1C(=O)CNC1=S	93.9
O=C1C=CC(=O)c2c(O)cccc21	74.4*
COc1ccc(C(=O)COC(=O)c2cc(Br)ccc2Cl)cc1	107.2
CCOc1ccc2nc(NC(=O)C(CC)CC)sc2c1	97.8
O=C(OCCc1csc2ccccc12)c1ccc(Cl)cc1	103.0
COc1ccc(C(=O)Nc2n[nH]c(C(F)(F)F)n2)cc1	98.9
CCC(C)NC(=O)CC12CC3CC(C1)CC(CC(=O)NC(C)CC)(C3)C2 (configuration not stated)	102.1
CCCC1CCC(c2ccc(C(N)=O)cc2)CC1 (configuration not stated)	99.4
CCN(CC)CCCn1c(-c2ccccc2)cn2c3ccccc3nc12	99.9
O=C(Nc1cccc(OC(=O)c2ccc(F)cc2)c1)c1ccc(F)cc1	99.1
CCN(CC)C(=S)SC1CC(=O)N(c2ccc(S(=O)(=O)NC(C)=O)cc2)C1=O (configuration not stated)	101.0
COc1cc2cc3c4c(cc(OC)c(OC)c4c2cc1OC)CCN3C	65.7*
O=C(CCCN1C(=O)/C(=C/C=C/c2ccccc2)SC1=S)Nc1ccccn1	100.3
Cc1ccc(Nc2cc(C(=O)NCCC(C)C)c3ccccc3n2)cc1C	71.1*
O=C1CCC(c2ccccc2)CC1	66.5*
O=C(NCCCN1CCCCC1)c1ccc2nc(N3CCCCC3)sc2c1	96.6
CN(C)/C=C/C=C1C(=O)CCCC1=O	45.0*
CCOC(=O)CCc1ccc(OCc2c(C)c(C)c(C)c(C)c2C)cc1	96.1
O=C(/C=C1/Sc2ccccc2N(Cc2ccc(F)cc2)C1=O)NCc1ccccc1	103.6
CCN1CCN(CCCNC(=O)c2ccc3nc(/C=C(\O)c4ccc(OC)cc4)c(=O)[nH]c3c2)CC1	47.6*
SMILES	VACV E9 pol inh
C=CC[N+]1(CC#Cc2ccccc2)CCCCC1	99.6
CC(=O)N1CCN(c2ncnc3nc[nH]c23)CC1	99.6
COc1ccc(C(=O)NCc2nnc(SC)n2CCc2ccccc2)cc1	93.3
C(=NCc1cccnc1)c1ccc2c(c1)OCO2	106.1
CCOc1ccccc1N(C)C(=O)COc1cc(=O)n(C)c2ccccc12	88.5
CC(=Nc1c2c(nc3ccccc13)N(C)CC2)N(C)C	99.8
O=C(O)CSc1ncnc2scc(-c3ccc(Br)cc3)c12	67.6*
CC1CC(C)CN(CC(O)Cn2c3ccccc3c3ccccc32)C1 (configuration not stated)	91.6
CN1/C(=C/C=C/c2oc3ccccc3[n+]2C)Oc2ccccc21	89.0*
COC(=O)c1ccc2c(=O)n(C3CCCCC3C)c(=S)[nH]c2c1 (configuration not stated)	98.9
O=C(O)c1ccccc1NS(=O)(=O)/C=C/c1ccccc1	95.1
Clc1ncccc1N=Cc1cccc(Br)c1	105.9
